Measurements reported in PubChem BioAssay AID1259422 (The Scripps Research Institute Molecular Screening Center, 2018).
Values joined by “and” are separate entries in the source; they are usually repeats but may differ in a detail not shown here. Equal values may be shown once. In all, about 640,000 compounds went through this assay and about 9,300 (1.5%) were called active. Cut-off read from the data, not from the text of the source: active = inhibition above about 32%; inactive = the rest. The list comes from a sample in which actives are over-represented; it also holds similar structures and randomly drawn compounds.

assay: TEAD-YAP interaction inhibition, primary screen, TEAD-YAP interaction inhibitor project, luminescence, HEK-TIYL cells (AID 1259422); conditions: TEAD-Gal4/YAP UAS-luciferase luminescence, at 9.12 µM, stronger effect = higher value;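 note: 0% = median of test compound wells and 100% = reference inhibitor wells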

SMILES	inhibition
Cc1c(C(=O)N2CCN(c3ccc(F)cc3)CC2)sc2ncnc(N(C)c3ccccc3)c12	6.56% (inactive)
COc1cccc2cc(C(=O)Nc3cccc4ccccc34)c(=N)oc12	-5.43% (inactive)
Cn1c(-c2ccc(F)cc2Cl)c(C(=O)O)c2ccccc2c1=O	5.25% (inactive)
COc1ccc2cc(C#N)c(SC)nc2c1	33.8% (active)
c1cncc(-n2cnc(-c3ccnc(Nc4ccc(N5CCOCC5)cc4)c3)n2)c1	-10.2% (inactive)
O=C(Nc1ccc(Oc2ccccc2)cc1)c1ccc2c(=O)n(CCc3ccccc3)c(=S)[nH]c2c1	4.57% (inactive)
COc1ccc(-c2nc(Nc3cc(Oc4ccccc4)cc([N+](=O)[O-])c3)c3ccccc3n2)cc1OC	-13.1% (inactive)
COc1ccc(Nc2c(C#N)cnc3ccccc23)cc1Cl	49.7% (active)
COc1ccc(Nc2ncc(-c3cccc(NC(C)=O)c3)n3ccnc23)cc1	-67.3% (inactive)
CCC(/C=C1\Sc2ccc(-c3ccccc3)cc2N1CC)=C\c1sc2ccc3ccccc3c2[n+]1CC	21.8% (inactive)
CCOC(=O)N1CCN(S(=O)(=O)c2ccc(C(=O)Nc3nc(-c4ccccc4)c(C)s3)cc2)CC1	-2.44% (inactive)
CCn1nnc2c1CCN(CC(O)C(C)(C)C)C2 (stereo not drawn)	-9.09% (inactive)
CCN1C(=O)S/C(=C/c2cc(C)n(-c3cccnc3)c2C)C1=O	50.4% (active)
Cc1cc2nnn(C[C@@H](C)NC(=O)Cc3ccccc3)c2cc1C	-20.1% (inactive)
N#Cc1ccccc1N=c1oc2ccccc2cc1-c1nc2ccccc2[nH]1	-44.7% (inactive)
Cc1cccc(N2C(=O)NC(=O)/C(=C\c3ccc(I)o3)C2=O)c1C	-0.13% (inactive)
O=C(Nc1ccccc1F)c1cnc(N2CCN(c3ncccn3)CC2)c2ccccc12	25.2% (inactive)
COc1ccc(NC(=S)Nc2ccc(OC)cc2)cc1	-17.9% (inactive)
CONC(=O)c1ccc(C(=O)c2cc(OC)ccc2OC)cc1	35.8% (active)
CC(=O)c1c(C)[nH]c(C(=O)N2CCN(c3ccc(Cl)cc3)CC2)c1C	12.3% (inactive)
Cn1c(=O)n(CC(=O)Nc2ccc(F)cc2)c(=O)c2ccccc21	14% (inactive)
Cc1ccc(Nc2c(Cc3ccccc3)c(C)c(C#N)c3nc4ccccc4n23)cc1	-19.3% (inactive)
Cc1sc2nc3n(c(=O)c2c1-c1cccs1)CCC3	-2.17% (inactive)
CN1C(=O)C(O)=C(c2ccccc2)S1(=O)=O	5.68% (inactive)

SMILES	inhibition
CC1CN(C(=S)c2ccc(Br)cc2)CC(C)O1 (stereo not drawn)	6.13% (inactive)
CCN1/C(=C/c2ccc3cc(OC)ccc3[n+]2CC)Sc2c1ccc1c2CCCC1	87.9% (active)
Cc1cc(NC(=O)c2cccn(OCc3ccc(F)cc3)c2=O)no1	-2.96% (inactive)
COCCNc1nc(-c2ccc(C)cc2)ccc1C(=O)N1CCN(C)CC1	-12% (inactive)
O=C(Cn1c(SCC(=O)N2CCCC2)nc2ccccc21)NC1CCCC1	3.72% (inactive)
CCOc1cc(C2Nc3ccccc3C(=O)N2c2ccc(OC)cc2)ccc1O (stereo not drawn)	-26.9% (inactive)
CCOc1ccc(-n2c(SCc3cc(C(C)=O)ccc3OC)nc3c(sc(=S)n3-c3ccccc3)c2=O)cc1	-3.25% (inactive)
CCOc1ccccc1OCC(=O)Nc1ccc(C(=O)O)cc1	4.66% (inactive)
CCOC(=O)COc1ccc2cc(-c3nc4ccccc4s3)c(=O)oc2c1	-4.53% (inactive)
Cn1c(SCC(=O)Nc2nnc(-c3ccccc3)s2)nnc1-c1ccccc1	-17.2% (inactive)
COc1ccc(C(=O)Nc2nc3c(ccc4ccccc43)s2)c(OC)c1	-16.5% (inactive) and -1.48% (inactive)
CCC(C)c1ccccc1NC(=O)CN(C)CC(=O)Nc1ccccc1SC (stereo not drawn)	36.5% (active)
Cn1nccc1C(=O)N1CCC[C@@H]2CN(C(=O)Cc3ccc(F)cc3)CC[C@H]21	6.31% (inactive)
CCc1ccc(CC(=O)N2CC(=O)Nc3ccccc32)cc1	49.8% (active)
C=CCn1c(SCCC(=O)NCCc2ccccc2)nc2scc(-c3ccco3)c2c1=O	-10.1% (inactive)
CCOC(=O)c1c(/N=C/c2cccc(OC)c2OC)sc2c1CCN(CC)C2	4.12% (inactive)
COc1ccc(/C=C2/SC(=O)N(CCCC(=O)Nc3ccc(C(=O)O)cc3)C2=O)cc1	80.5% (active)
COc1ccc(Cl)cc1Nc1nc(N2CCOCC2)c2ccccc2n1	15.6% (inactive)
O=C(CSc1nc2ccccc2s1)NNC(=O)C1CCCO1 (stereo not drawn)	1.6% (inactive)
COc1ccccc1NC(=O)c1oc2cccnc2c1NC(=O)c1ccc(Cl)cc1	-6.82% (inactive)
O=C(Nc1cc(Cl)cc(Cl)c1)c1cccs1	-3.5% (inactive)
Cc1ccc(N2C(=O)c3cccc4c(Br)c([N+](=O)[O-])cc(c34)C2=O)c(C)c1	6.15% (inactive)
CCCCNc1ncnc2c1[nH]c1ccc(F)cc12	42.6% (active)
CC1=Nc2cc(C(=O)O)ccc2Sc2ccccc21	-2.24% (inactive)

SMILES	inhibition
CC(=O)NC(c1cccs1)c1cc(Cl)c2cccnc2c1O (stereo not drawn)	80.8% (active)
COc1ccc(-n2cc(C(=O)N3CCN(c4cccc(Cl)c4)CC3)c3ccccc3c2=O)cc1	0.04% (inactive)
Oc1ccc(CCNc2nc(Nc3ccncn3)nc3c2ncn3Cc2ccc(C(F)(F)F)cc2)cc1	-4.85% (inactive)
CCn1c(N2CCC(C(=O)NCCc3ccc(O)cc3)CC2)nc2ccccc21	4.47% (inactive)
Cn1c(SCC(=O)c2ccc3c(c2)OCO3)nnc1-c1cccs1	-1.64% (inactive)
COc1cccc(/C=N/N=C2/NC(=O)CS2)c1O	58.3% (active)
CCN(CC)CCNC(=O)c1ccc(Nc2cc(Nc3ccccc3C(=O)NC)c(C(F)(F)F)cn2)nc1	96.8% (active)
Cc1ccc2cccc(NC(=O)c3cc4ccccc4o3)c2n1	12.1% (inactive)
CCc1ccccc1NC(=O)Cc1ccc([N+](=O)[O-])cc1	2.99% (inactive)
COc1ccc(NC(=O)c2ccc([N+](=O)[O-])o2)cc1OC	5.63% (inactive)
CCN1CCN(C(=O)c2sc3nc(C)nc(N4CCN(c5ccccn5)CC4)c3c2C)CC1	-1.03% (inactive)
Cc1ccc2oc(-c3ccc(C)c(N)c3)nc2c1	53.6% (active)
Cc1nc2ccccc2n1CC(O)COc1ccc(N)cc1 (stereo not drawn)	10.8% (inactive)
N#C/C(=C\c1ccc(N2CCOCC2)cc1)c1ccccn1	90.2% (active)
Cc1ccc2[nH]c3c(=O)n(N)cnc3c2c1	-5.24% (inactive)
COc1ccc(Cc2nnc(N/N=C/c3ccccc3O)[nH]c2=O)cc1OC	85.4% (active)
O=C(Nc1cccc(N2CCC(NCCc3ccco3)CC2)c1)c1ccncc1	-5.63% (inactive)
O=C(Nc1cccc2c1C(=O)c1ccccc1C2=O)c1ccc(F)cc1	-2.6% (inactive)
O=C(CSc1nnc2ncccn12)N1CCCc2ccccc21	-3.81% (inactive)
OCCNC1CCCc2c1[nH]c1ccc(-c3ccccc3)cc21 (stereo not drawn)	-12.6% (inactive)
COC(=O)c1c(OCCN2CCCC2=O)cc(=O)n2c1CCN(CC(C)C)CC2	-5.77% (inactive)
COc1ccccc1N1CCN(Cc2cc(=O)c(OCc3ccc(Cl)cc3)co2)CC1	6.69% (inactive)
CCOc1cc(C2CC(=O)NC(SCC(=O)OCc3ccccc3)=C2C#N)ccc1O (stereo not drawn)	-6.79% (inactive)
CN(C)CCNc1ccnc2c(-c3cccc(O)c3)cnn12	2.13% (inactive)

SMILES	inhibition
Ic1ccc2ncnc(NCC3CCCO3)c2c1 (stereo not drawn)	25.4% (inactive)
CCCCNc1cc(-c2cccc(OC)c2)ncn1	64.6% (active)
Cc1cccc(N(CC(=O)Nc2ccc(-c3nc4ccc(C)cc4s3)cc2)S(C)(=O)=O)c1	8.01% (inactive)
NC(=O)c1sc2nc(C34CC5CC(CC(C5)C3)C4)ccc2c1N	-1.93% (inactive)
CC1CCc2c(sc(NC(=O)c3ccccc3F)c2C(=O)N2CCOCC2)C1 (stereo not drawn)	-2.16% (inactive)
Cc1cc(C)n(CCc2nc(-c3ccc(Cl)cc3)cs2)n1	-9.3% (inactive)
c1ccc(-c2noc(-c3cccs3)n2)nc1	33.7% (active)
Cc1cc(Nc2ccc3c(c2)OCO3)nc(Nc2cccc(N(C)C)c2)n1	2.34% (inactive)
CCOC(=O)N1CCN(C(=O)CC2C(=O)NCCN2Cc2ccccc2C)CC1 (stereo not drawn)	4.23% (inactive)
CCOc1ccc(NC(=O)c2ccc(F)c(S(=O)(=O)NC3CCCCCC3)c2)cc1	43.4% (active)
Cc1ccc2nc(-c3ccc(Br)cc3)cn2c1	75.2% (active)
COc1ccc2cc(Br)ccc2c1CC(=O)N(C)C1CCN(C)CC1	-3.7% (inactive)
COc1cc2nc(CN3CCN(c4ccccc4OC)CC3)[nH]c(=O)c2cc1OC	63.6% (active)
Nc1nc(Nc2ccc(N3CCOCC3)cc2)cc(-c2ccc3[nH]ccc3c2)n1	-4.34% (inactive)
Fc1ccc(CNc2ccnc3c(-c4ccsc4)cnn23)cc1	-14.1% (inactive)
CCOC1=C/C(=C/c2c(N)n3nc(C(C)C)sc3nc2=O)C=CC1=O	9.9% (inactive)
Cc1c(Cl)cccc1NC(=O)c1cnn2c(C(F)(F)F)cc(-c3ccco3)nc12	0.28% (inactive)
CCCn1c(=S)[nH]c2cc(C(=O)NCCN(CC)CC)ccc2c1=O	12.2% (inactive)
Cc1cccc(C2c3[nH]c4ccccc4c3CCN2C(=O)Cn2nc(C)nc2C)n1 (stereo not drawn)	-0.52% (inactive)
O=C(OC1CCS(=O)(=O)C1)c1ccccc1 (stereo not drawn)	-9.29% (inactive)
CC(CCc1ccco1)NC(=O)C1CCN(c2nc3ccccc3n2C)CC1 (stereo not drawn)	9.58% (inactive)
